Screens as filed in PubChem BioAssay.
aSyn UTR act: Activators working through SNCA 5'UTR binding (MLPCN); alpha-synuclein 5'UTR reporter, activators screen; activity score, % (tested at 7.5 µM), hits read low; hit rate 7.1% among 300,000; in the data active = activity score below about -60%
* = called active by the depositor. Not all results are given here.

SMILES | aSyn UTR act
COc1ccc(NC(=O)Nc2cccc(C)n2)cc1 | -201.2*
O=C(/C=C/c1ccc(O)c(O)c1)OCCc1ccccc1 | -130.9*
COc1cc(NC(=O)c2cc3nc(C)cc(C)n3n2)c(OC)cc1Cl | -213.9*
Cc1nn(-c2ccc(F)cc2)c2sc(C(=O)N3CCCCCC3)cc12 | -83.7*
CCOc1ccc2nc(-c3cc(NC(C)=O)ccc3O)sc2c1 | -161.3*
COc1ccc(Cl)cc1C(=O)Nc1ccc2c(c1)OCO2 | -129.9*
Cc1oc2cc3c(C(=O)N4CCCCC4)c(C)oc3cc2c1C(=O)N1CCCCC1 | -162.2*
O=[N+]([O-])c1nn(-c2ccccc2)n(O)c1=NC1CCN(Cc2ccccc2)CC1 | 76.4
CC(=O)c1ccc(N(C(=O)Cc2c[nH]c3ccccc23)C(C(=O)NC2CCCCC2)c2cccs2)cc1 (centres undefined) | -83.7*
COc1cc(NC2c3ccccc3C(=O)N2c2ccc(C)cn2)cc(OC)c1OC (centres undefined) | -76.9*
O=C(Nc1ccccc1)c1ccc(F)cc1F | -107.9*
O=C(Cn1ncc(Cl)c(Cl)c1=O)N1CCc2ccccc21 | 134.7
COc1cc2c(cc1NC(=O)COC(=O)C(CCSC)NC(=O)c1ccccc1Cl)oc1ccccc12 (centres undefined) | -135.7*
Cc1c2c(nc3ccccc13)CCC(C(C)(C)C)C2 (centres undefined) | -116.3*
O=C(Nc1ccc(OC(F)(F)F)cc1)c1cnc2n(c1=O)CCS2 | -160.0*
CCOc1ccc2nc(NC(=O)Nc3cccs3)sc2c1 | -102.7*
O=C(NCc1ccco1)c1cc(-c2ccc3c(c2)OCO3)on1 | -96.7*
CCCOc1ccc(-c2csc3nc[nH]c(=O)c23)cc1 | -159.3*
Fc1cccc(/C=N/Nc2nc3ccccc3[nH]2)c1 | -160.4*
CC(=O)c1sc(-c2ccccc2)cc1N | -63.2*
Nn1c(CSc2ccccn2)nc2ccccc2c1=O | -123.0*
Cc1ccc2nc(-c3ccc(NC(=S)NC(=O)CC(C)C)cc3)sc2c1 | -177.7*
O=C(CN1CC(=O)Oc2ccccc21)NCc1ccco1 | -97.2*
O=c1[nH]c(-c2ccccc2)nc2sc(-c3ccccc3)cc12 | -235.3*
CCCCOc1ccc(-c2nc(=S)[nH][nH]2)cc1 | -65.0*
SMILES | aSyn UTR act
COc1ccc(-n2c(=S)[nH]c3cc(C(=O)Nc4ccc(F)cc4)ccc3c2=O)c(OC)c1 | -141.9*
Cc1ccc2nc3ccc(N4CCCCCCC4)nn3c(=O)c2c1 | -150.2*
Cc1ccccc1OCC(O)CNC1CCC(NCC(O)COc2ccccc2C)CC1 (centres undefined) | 99.2
C/C(=N\NC(=O)c1n[nH]c2c1CCC2)c1cccs1 | 107.2
Cc1ccccc1NC(=O)c1nnn(-c2ccc3c(c2)OCCO3)c1N | -135.4*
CSc1nnc(NC(=O)C23CC4CC(CC(C4)C2)C3)s1 | -127.9*
Cc1cccc(Nc2nnc(SCC(=O)Nc3cccc(S(=O)(=O)N4CCCCC4)c3)s2)c1 | -151.6*
O=C(CC1CCCCC1)NCc1ccc(Cl)cc1 | -68.5*
Cc1ccc(NC2=C(Cl)C(=O)OC2OC(C)C)c(C)c1 (centres undefined) | 69.2
Cc1sc2ncnc(N=Nc3c(O)[nH]c4ccccc34)c2c1C | -140.9*
O=C(CCNc1ccccc1)c1ccc2c(c1)OCO2 | -193.1*
CCCCc1nnc(NC(=O)C2CCCO2)s1 (centres undefined) | -85.5*
Cc1cccc(NC(=O)c2ccccc2OCC(=O)c2ccc(F)cc2)c1 | 29.8
Cc1ccc2nc(NC(=O)COC(=O)c3ccccn3)sc2c1 | -108.7*
O=C(Nc1ccccn1)c1csc2c1CCCC2 | -162.8*
CN1/C(=C/C(=O)c2nc(S(C)(=O)=O)ncc2Cl)C(C)(C)c2ccccc21 | 57.1
c1ccc(-c2onc3cc4c(cc23)OCCO4)cc1 | -167.1*
COc1ccc(N=C/C=C2\C=C(c3ccccc3)OC(C)(C)O2)cc1 | -134.9*
CC(=O)c1ccc(N2Cc3ccccc3C2=NC(=O)c2cccs2)cc1 | -69.4*
COc1cc2ccccc2cc1C(=O)N/N=C/c1ccc2c(c1)OCO2 | -163.5*
CS(=O)(=O)c1ccc(Cl)c(NC(=O)CCl)c1 | -87.6*
C(=N\N=C\c1ccccc1)/c1ccccc1 | -95.7*
CC(C)(C)c1cc(-n2ccnc2)n2ncc(-c3ccc(Cl)cc3)c2n1 | -67.3*
Cc1oc(-c2ccc3c(c2)OCCO3)cc1C(=O)O | -135.1*
O=C(NCCC1=CCCCC1)c1cnc2n(c1=O)CCS2 | -107.6*
SMILES | aSyn UTR act
Cc1ccc(-c2csc(NC(=S)NC(=O)c3cc4ccccc4o3)n2)cc1 | -65.7*
CCOc1ccc(NC2=C(OC)C(=O)c3ccccc3C2=O)cc1 | -94.4*
CSc1ncc(-c2ccc(Cl)cc2)[nH]1 | -145.0*
CCc1cccc(NC(=O)Nc2ccc3c(c2)OCO3)c1 | -65.5*
O=C(Nc1cccnc1Cl)c1ccc(Cl)cc1 | -147.8*
CC(=O)Nc1sc(N/N=C\c2ccccc2Cl)nc1-c1cccs1 | -141.3*
CCn1c(C)csc1=NC(=O)c1ccccc1 | -112.1*
O=C(Nc1nc2ccc(Cl)cc2s1)C1CC1 | -150.4*
CCCCn1nnc(N(C(=O)c2cccs2)C(=O)c2cccs2)n1 | -88.7*
Cc1cccc(N(C)C(=O)c2cc3cc4ccc(C)cc4nc3o2)c1 | -605.5*
CC(C)Cc1cc(C(=O)Nc2ccc(F)cc2F)no1 | -138.6*
CC(C)(C)OC(=O)COc1ccc(/C=N/NC(=O)CN2CCCCC2)cc1 | -85.7*
CC1CCN(c2oc(-c3cccc4ccccc34)nc2C#N)CC1 | -142.4*
Cc1ccc(NC(=S)NNC(=O)Nc2ccccc2)cc1 | -131.7*
CC(C)OC(=O)CSc1nc2c(cc1C#N)CCCCC2 | -166.0*
CC(=O)c1ccc(NC(=O)c2sc3nc(C)c(C)c(C)c3c2N)cc1 | -232.9*
COc1cc(/C=C2/C(=O)N(C)C(=S)N2C)ccc1OCc1cccc(F)c1 | -155.7*
COc1ccc(NC(=O)c2cc(C)on2)cc1 | -106.2*
O=C(CNc1ccc(Br)cc1)c1ccc(Br)s1 | -68.3*
COc1ccc(-c2noc(Cc3ccccc3OC)n2)cc1 | -64.3*
O=C(CCC1CCCC1)Nc1ccc(Br)cn1 | -196.6*
O=C(Cc1ccc(-c2ccccc2)cc1)Nc1ncccc1O | -96.6*
O=C(NC(=O)c1ccccc1O)c1ccc(C(F)(F)F)cc1 | -69.0*
Cc1ccc(-c2nc(C#N)c(NCC3CCCO3)o2)cc1 (centres undefined) | -88.2*
CCOC(=O)c1c(C)c(C(=O)NCCc2ccccc2)c(C)n1C | -80.4*
SMILES | aSyn UTR act
O=C(NCCCn1ccnc1)Nc1ccc2c(c1)OCO2 | -106.7*
COc1ccc(NC(=O)c2noc3c2CCCCC3)cc1 | -100.4*
Cc1c(C(=O)OC2CCC(C)CC2)[nH]c2c1C(=O)CCC2 (centres undefined) | -78.8*
O=C(COc1ccc(/C=N/NC(=O)c2cc3ccccc3o2)cc1Cl)Nc1ccccc1 | 100.8
O=C(c1ccc2oc(CCc3ccccc3)nc2c1)N1CCC(O)CC1 | -72.9*
O=C(NCc1ccc(Cl)cc1)c1cnn2ccccc12 | -141.5*
Cc1cccc(NC(=O)CSc2nnc(-c3ccccc3C)o2)c1 | -93.5*
CCOC(=O)c1sc(NC(=O)c2ccc3ncsc3c2)nc1C | -89.1*
CCOc1ccc(-c2nc(-c3ccncc3)no2)cc1OCC | -95.4*
O=C(Nc1ccc(N2CCOCC2)cc1)c1cnsn1 | 106.4
CC(=O)C(C)Oc1ccc2c3c(c(=O)oc2c1)CCCC3 (centres undefined) | -79.1*
CCc1ccc(Nc2nnc(SCC(=O)Nc3cccc(S(=O)(=O)NC4=NCCCCC4)c3)s2)cc1 | -147.2*
Clc1ccc(-c2nc3cc(CN4CCCCC4)ccc3o2)cc1 | -206.0*
COc1ccc(/C=C/C(=O)Nc2ccccc2C)cc1S(=O)(=O)N1CCOCC1 | -86.7*
Cc1ccc(CNC(=O)NCc2ccccc2)cc1 | -63.1*
